# High-throughput results from PubChem.
# SW480 rerep = A quantitative high throughput screen for small molecules that induce DNA re-replication in SW480 colon adenocarcinoma cells. SW480 DNA re-replication, Hoechst DNA content imaging, 48 h. Potency, µM (highest dose often 46.1 µM), most hits filed as activators. 340,000 tested, 1.8% active; also: nearly all actives have a fitted effect of over 55% in size
#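 SW480 cells exposed to compounds for 48 hr at 37 C, 5% CO2, then Hoechst-stained 40 min. Nuclear DNA content imaged by fluorescence scanning (405 nm excitation, 500-530 nm emission); re-replication scored as increased high-intensity nuclei.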
# KB-V1 cytotox = qHTS assay for MDR1-selective chemotherapeutics: Primary screen using the drug-selected MDR subline cells KB-V1; KB-V1 MDR cells viability, CellTiter-Glo, 72 h; 400,000 tested, 3.4% active; Potency, µM (highest dose often 46.1 µM), hits mostly cytotoxic; AID 1347076, 2019; also: nearly all actives have a fitted effect of over 60% in size
#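 Cytotoxicity via CellTiter-Glo luminescence after 72 h compound exposure at 37 degrees C. Cells: drug-selected KB-V1 line, DMEM phenol-red free plus 10% FBS. Compounds tested at multiple concentrations; normalized data fitted to concentration-effect curves.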
# KB-3-1 tox = qHTS assay for MDR1-selective chemotherapeutics: Primary screen using the parental adenocarcinoma cell KB-3-1 | 400,000 tested, 1.4% active | AID 1347075, 2019 | KB-3-1 viability, CellTiter-Glo ATP luminescence, 72 h | Potency, µM (titrated, usually from 46.1 µM), most hits filed as cytotoxic; also: nearly all actives have a fitted effect of over 60% in size
#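 Viability of parental KB-3-1 cells, measured by CellTiter-Glo luminescence, followed a 72 h incubation at 37 °C with pinned compounds in phenol-red-free DMEM containing 10% FBS.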
# HT1080 IDH1KD tx = qHTS for induction of synthetic lethality in tumor cells producing 2HG: qHTS for the HT-1080-IDH1KD cell line; HT-1080 IDH1 knockdown viability, ATP luminescence, 48 h; Potency, µM (doses to about 46.1 µM), actives largely listed as cytotoxic; 360,000 tested, 2% active
#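 HT-1080-IDH1KD cells (IDH1 knocked down), 750/well in RPMI with 5% FBS, treated with compound 48 h at 37 degrees C. Viability by CellTiter-Glo luminescence, normalised to DMSO and no-cell wells; concentration-response curves classed.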
# MCF10A rerep = A quantitative high throughput screen for small molecules that induce DNA re-replication in MCF 10a normal breast cells; AID 624296, 2012; MCF 10A DNA re-replication, Hoechst nuclear intensity, 48 h; 350,000 tested, 2.9% active; Potency, µM (highest dose often 46.1 µM), hits mostly activators; also: nearly all actives have a fitted effect of over 50% in size
# HT1080NT lethal = qHTS for induction of synthetic lethality in tumor cells producing 2HG: qHTS for the HT-1080-NT fibrosarcoma cell line; HT-1080-NT fibrosarcoma viability, CellTiter-Glo ATP luminescence, 48 h; 360,000 tested, 1.6% active; Potency, µM (titrated, usually from 46.1 µM), actives largely listed as cytotoxic;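 also: NT is the 2HG producing partner of a matched IDH1 knockdown line; nearly all actives have a fitted effect of over 55% in size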
#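 750 cells/well, RPMI + 5% FBS; 2 h settle, compound pin-transfer, 48 h at 37 degrees C. CellTiter-Glo 10 min RT, luminescence. Normalized to DMSO and media-only wells.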
# Numbers stand for hits; – = inactive; ? = inconclusive; · = no result shown; [ ] = remark or other dose. An excerpt weighted towards active compounds, which were near 7.9% of everything screened. Calls follow the shape of the dose curve; as a rule, active = well fitted curve in the direction sought with a large enough effect; inconclusive = small, poorly fitted or top-dose-only effect, or another doubt; inactive = no such curve, though single readings can be large; an effect the other way counts as inactive or inconclusive.
SMILES,SW480 rerep,KB-V1 cytotox,KB-3-1 tox,HT1080 IDH1KD tx,MCF10A rerep,HT1080NT lethal
CCN(C(=O)c1cnc2ccc(C)cn2c1=O)c1ccccc1,·,?,–,·,·,·
COc1cccc(/C=N/NC(=O)CNC(=O)COc2cccc(C)c2)c1O,?,?,?,23µM,?,?
Cc1cccc(N2CCN(C(=O)c3ccc(CS(=O)Cc4ccc(Cl)cc4)o3)CC2)c1C (configuration not stated),–,–,–,–,?,–
O=S1(=O)CCO[C@H]2CCCC[C@@H]2N1Cc1cccc(F)c1,·,?,–,·,·,·
CCCCN(C)c1nc(-c2ccco2)c2c(c1C#N)CC(C)(C)OC2,16.4µM,–,–,–,?,?
Cc1ccc2c(c1)C(=O)N1[C@H]3c4cc(Br)ccc4OC[C@@H]3[C@H](c3ccccc3)[C@]1(C)C(=O)N2,–,?,–,?,13µM,?
COc1cc([N+](=O)[O-])cc(/C=N\NC(=O)C2COc3ccccc3O2)c1O (configuration not stated),–,?,?,18.4µM,?,?
N#Cc1c(-n2ncnc2-c2ccc(F)cc2)sc2c1CCCCC2,·,–,–,·,·,·
CCCCCc1c(-c2ccccc2OC)ncn1CCc1ccccc1OC,·,11.6µM,23.1µM,16.4µM,·,16.4µM
CCOC(=O)C1=C(C)OC(N)=C(C#N)C1c1cc(OC)c2c(c1)OCO2 (configuration not stated),–,–,?,–[9.24 µM],–,–
Cc1ccc(Cl)c(NC(=O)CSc2cccc[n+]2[O-])c1Cl,–,–,–,–,–,–
CCN(CC)S(=O)(=O)c1cc(OC)ccc1N=Nc1ccc(O)c2ncccc12,?,–,–,?,–,?
COc1cccc(CNC(=O)COC(=O)c2ccc(N3CCCC3=O)cc2)c1,·,–,–,–,·,–
Cn1c(NCC(O)c2ccccc2)nc2c1c(=O)n(Cc1ccc(Cl)c(Cl)c1)c(=O)n2C (configuration not stated),?,–,?,18µM,?,21µM
CCOC(=O)/C=C1/SCC(=O)N1CC(=O)c1ccc[nH]1,–,–,–,–,–,–
COCc1c(C(=O)N2CCN(c3ccccc3C)CC2)oc2ccccc12,–,21µM,–,–,–,–
COc1ccc(C(=O)Nn2c(SCC(=O)NCc3ccco3)nc3ccccc3c2=O)cc1,–,?,?,?,–,?
COc1ccc([N+](=O)[O-])cc1NC(=O)C(C)Sc1ccc(C)cc1 (configuration not stated),–,–,?,–,–,–
COc1cc2c(cc1OC)/C(=C/c1ccc(N(C)C)cc1)C=C2,·,?,–,·,·,·
O=C(COCc1cc(-c2cccs2)on1)N1CCN(c2ccc(F)cc2)CC1,·,–,–,·,·,·
COc1cc(/C=N/O)cc(Br)c1OCC(=O)NCc1ccccc1,–,16µM,–,–,–,–
Cc1cc(C(=O)OCC(=O)NC2CCS(=O)(=O)C2)c(C)n1-c1ccccc1 (configuration not stated),–,16µM,?,–,–,–
COc1ccc(NC(=O)N(C)[C@H]2C[C@H]3c4[nH]c5ccc(-c6cccc(C)c6)cc5c4CCN3C[C@H]2[C@H](C)O)cc1,·,?,?,?,·,23µM
Nc1c(C(=O)N2CCCC2)sc2nc3c(cc12)CCCCCC3,–,?,–,–,14.6µM,–
Cc1cccc(C(=O)Nc2sc(C)c(-c3ccccc3)c2C#N)c1,–,?,–,?,9.2µM,–
SMILES,SW480 rerep,KB-V1 cytotox,KB-3-1 tox,HT1080 IDH1KD tx,MCF10A rerep,HT1080NT lethal
Cc1cccn2c(=O)c3cc(C(=O)NCCN4CCOCC4)n(C)c3nc12,?,?,–,–,?,–
Nc1cccc2[nH]c(=O)c3ccccc3c12,–,–,?,–,–,–
Cc1ccc2[nH]c3c(c2c1)CN(C(=O)CN1CCN(Cc2ccc4c(c2)OCO4)CC1)CC3,–,–,?,?,–,21µM
Cc1ccc(-n2ncc3c(NCCc4ccccc4)ncnc32)cc1Cl,·,–,–,·,·,·
COc1ccc(CN(C)C[C@@H]2OCCCC[C@H](C)Oc3ccc(NC(=O)Nc4ccc(F)cc4)cc3C(=O)N([C@H](C)CO)C[C@H]2C)cc1,·,–,?,?,·,20.6µM
CCCCCCCCNC(=O)/C(C#N)=C/c1ccc(SC)cc1,2.1µM,21µM,–,–,–,–
CCc1cccc(CC)c1NC(=S)NCCc1c(C)[nH]c2ccc(C)cc12,14.6µM,5.8µM,6.51µM,–,?,–
COc1cccc(NC(C(=O)Nc2cccc(C(C)=O)c2)c2ccccc2)c1 (configuration not stated),–,?,–,–,–,–
Cc1cccc2c1Sc1ccc(Cl)cc1CC2N1CCNCC1 (configuration not stated),–,?,?,?,12µM,23µM
COc1ccc(CNC(=O)C(c2ccncc2)N(C(=O)Cc2cccs2)c2ccccc2)cc1 (configuration not stated),–,–,?,–,–,–
CCNC(=O)C1(C)CCCN(C(=O)c2cc(C)n(C(C)(C)C)n2)C1 (configuration not stated),·,–,–,?,·,–
O=C(Nc1ccc(OC(F)F)c(Cl)c1)c1cccc(OC(F)F)c1,–,18.4µM,?,?,–,?
O=C(NC1CCCCCC1)c1ccc(S(=O)(=O)NCc2ccco2)cc1,–,20.6µM,–,–,–,?
O=C1C=CC(O)C2(CO)OC12 (configuration not stated),·,–,?,?,·,?
CC1(C)CC(C(CCN(Cc2ccccc2)C(=O)c2ccco2)c2ccc(F)cc2)CCO1 (configuration not stated),–,9.2µM,?,?,8.2µM,?
Cc1ccc(S(=O)(=O)N2CCOCC2)cc1C(=O)N1CCN(c2ccc(C(F)(F)F)cn2)CC1,–,–,–,–,?,?
Cc1ccc(C(O)(C(=O)NN(C(=O)c2ccccc2)c2ccccc2)c2ccc(C)cc2)cc1,?,–,–,–,–,–
CCc1nn(C(C)C(=O)N2CC(C)CC(C)C2)c(=O)c2cc3occc3n12 (configuration not stated),–,–,–,–,–,–
O=C(NCCCN1CCOCC1)c1ccc2c(=O)n(Cc3ccccc3)c(=S)[nH]c2c1,–,–,–,16.4µM,–,18.4µM
O=C(Nc1ccccc1)N(Cc1ccccc1)C1=NCCS1,–,–,–,–,–,–
Cc1ccc(C2(CCNS(=O)(=O)c3ccc(C)cc3)CCOC(C(C)C)C2)cc1 (configuration not stated),–,3.7µM,?,–,?,–
COc1ccc(C(CNC(=O)c2cc3c(s2)CCC(C)C3)N2CCCC2)cc1 (configuration not stated),?,–,20.6µM,?,?,?
O=C(N/N=C1\CC(c2ccccc2)Oc2ccccc21)c1cccnc1 (configuration not stated),?,?,–,11.6µM,–,?
CCC1(C)Cc2c(sc3nnn(CC(=O)Nc4ccccc4)c(=O)c23)CO1 (configuration not stated),–,7.31µM,–,–,–,–
O=C(Cc1ccccc1Cl)NO,·,·,·,–,·,–
